Experimental data published in PubChem BioAssay (NCI).
About 83,000 compounds went through this panel and 20% of them were active in at least one assay; those are over-represented in the sample as a whole.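 How to read the values: 0–100, growth inhibition (40 = 60% inhibited); 0, no net growth; -100 to 0, cell death (-40 = 40% of starting cells died; -100 = all dead).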 Unmarked numbers belong to inactive results. Activity calls are given as the source filed them. Rule for the calls: active = growth percent below 10; inactive = the rest.

Experiments:
Test in all cases: NCI-60 one-dose screen, 48 h (100 = growth as untreated, 0 = no growth, -100 = all killed)
Settings in all cases: 10 µM unless noted
[1] = system: NCI-H23 lung
[2] = system: NCI-H226 lung
[3] = system: NCI-H322M lung
[4] = system: HOP-62 NSCLC
[5] = system: NCI-H460 lung
[6] = system: HOP-92 NSCLC
[7] = system: NCI-H522 lung
[8] = system: A549/ATCC NSCLC
[9] = system: 786-0 renal
[10] = system: COLO 205 colon
[11] = system: DU-145 prostate
[12] = system: MALME-3M melanoma
[13] = system: MDA-MB-231 breast
[14] = system: RXF 393 renal
[15] = system: SF-268 CNS
[16] = system: SF-295 CNS
[17] = system: SF-539 CNS
[18] = system: UACC-257 melanoma
[19] = system: M14 melanoma

| SMILES | growth [1] | growth [2] | growth [3] | growth [4] | growth [5] | growth [6] | growth [7] | growth [8] | growth [9] | growth [10] | growth [11] | growth [12] | growth [13] | growth [14] | growth [15] | growth [16] | growth [17] | growth [18] | growth [19] |
| --- | --- | --- | --- | --- | --- | --- | --- | --- | --- | --- | --- | --- | --- | --- | --- | --- | --- | --- | --- |
| CC(=O)[C@H]1CCC/C=C/[C@@H]2C[C@H](O)C[C@H]2[C@H](O)/C=C/C(=O)O1 | -5.21% (active) | -57.6% (active) | 29% | 25.4% | 6.67% (active) | 22.9% | -41.2% (active) | 20.5% | -48.3% (active) | -94.8% (active) | 25.4% | -11.5% (active) | -34.3% (active) | -32.8% (active) | 12.3% | 3% (active) | 18.5% | 24.1% | 5.74% (active) |
| CC1(C)NCCC[C@]2(C)[C@H]3CC[C@@H]4[C@H]5[C@H](C(=O)/C=C/c6ccco6)CC[C@]5(CO)CC[C@@]4(C)[C@]3(C)CC[C@@H]12 | 89.1% | 94.8% | 92.6% | 91.8% | 56.2% | 70.1% | 88.3% | 87.2% | 74.4% | -2.99% (active) | 97.4% | 78.7% | 96.2% | 89.2% | 95.7% | 113% | 87.8% | 91.9% | 91.3% |
| C=C(C)[C@@H]1CC[C@]2(C(=O)N[C@H](CO)Cc3ccccc3)CC[C@]3(C)[C@H](CC[C@@H]4[C@@]5(C)CCCNC(C)(C)[C@@H]5CC[C@]43C)[C@@H]12 | -71.9% (active) | -55.7% (active) | -86% (active) | -86.2% (active) | -86.2% (active) | -88.5% (active) | -79.2% (active) | -83.1% (active) | -90.7% (active) | -83.4% (active) | -87.4% (active) | -82.9% (active) | -87.1% (active) | -91.5% (active) | -81.2% (active) | -91.8% (active) | -87.7% (active) | -88.8% (active) | -90.2% (active) |
| NS(=O)(=O)c1ccc(CCN2C(=O)C3C(C2=O)C2(Cl)C(Cl)=C(Cl)C3(Cl)C2(Cl)Cl)cc1 (centres undefined) | 92.9% | 101% | 104% | 104% | 104% | 47.6% | 91% | 101% | 95.3% | 108% | 96.5% | 90.5% | 92.9% | 109% | 102% | 94% | 92.5% | 110% | – |
| C=C(C)[C@@H]1CC[C@]2(C(=O)N[C@@H](Cc3ccccc3)C(=O)OC)CC[C@]3(C)[C@H](CC[C@@H]4[C@@]5(C)CCC(=O)C(C)(C)[C@@H]5CC[C@]43C)[C@@H]12 | 86.7% | 94.6% | 93.4% | 94% | 81.3% | 57.6% | 79.7% | 79% | 85.8% | 94.5% | 92.7% | 102% | 102% | 101% | 78% | 78.8% | 93.7% | 104% | – |
| COc1cc(C2C3=C(COC3=O)N(CCO)c3cc4c(cc32)CCC4)cc(OC)c1OC (centres undefined) | -26.2% (active) | 2.98% (active) | 39.8% | 7.11% (active) | -44.8% (active) | 78.2% | -26.7% (active) | 28.9% | -4.65% (active) | -98.8% (active) | -23.7% (active) | 54.9% | 1.31% (active) | 26.5% | 22% | -23.6% (active) | -29.8% (active) | 52.9% | – |
| O=C(/C(=C/c1ccc([N+](=O)[O-])cc1)SCc1ccc(F)cc1)c1ccc(F)cc1 | 74.8% | 86.9% | 85.9% | 93.6% | 90.7% | 90.2% | 52.2% | 91.4% | 78.7% | 94.7% | 94.6% | 88.8% | 76.1% | 97% | 80.8% | 93.2% | 105% | 108% | 82.8% |
| CC(C)=CCC[C@](C)(O)[C@H]1CC[C@]2(C)[C@@H]1CC[C@@H]1[C@@]3(C)C/C(=C/c4ccccc4)C(=O)C(C)(C)[C@@H]3CC[C@]12C | 84.7% | 93.7% | 93.7% | 92.2% | 91.1% | 78.8% | 77.9% | 85.1% | 92.2% | 99.9% | 85.3% | 78.6% | 85.5% | 95.3% | 94.7% | 109% | 90.4% | 104% | 96.5% |
